The whole screen tested about 69,000 compounds, of which about 8,600 (12%) showed an effect of 50% or more. This is one part of a sample in which strong results are shown more often than they occur.

This test has as its system Plasmodium berghei. The test can be described thus: Screen against P. berghei liver stage (PbLuc), transformed with Luciferase, at 10uM. Format: functional, HepG2. The note with it: tested at 10 uM.
With `COC(=O)N1CCN(Cc2ccccc2Cl)CC1`, the INHIBITION is on record as 33.7%.

`Cc1ccc(CN2CC[C@H]3CO[C@H](CN4CCN(C)CC4)[C@H]3C2)o1`: the INHIBITION is given as 45.7%.

For `CSc1ncccc1C(=O)Nc1ccc(Cn2ccccc2=O)cc1`, the INHIBITION was 9.16%.

For `CC(C)CN(Cc1ccc(-n2cncn2)cc1)Cc1ccccn1`, the INHIBITION is listed as 34.9%.

For the molecule `Cn1cc(C(=O)N2CC[C@@H]3[C@@H]2CCN3Cc2cccc(C#N)c2)cn1`, the INHIBITION is on record as 41.6%.

Take `Cc1nn(C)c(N(C)C)c1CNCc1cccnc1`: the INHIBITION is 40.7%.

Turning to `O=C(N1CCOCC1)N1CCc2ncnc(NC3CCC3)c2CC1`, the INHIBITION turned out to be -2.35%.

Consider `CCOc1ccccc1CCC(=O)Nc1c(C)nn(C)c1C`, for which the INHIBITION came out at 22.6%.

For the molecule `CCc1csc(CNc2nc3c(s2)c(C)nn3C)n1`, the INHIBITION is on record as 65.7%.

On to `O=C(O)c1ccn(-c2ccccc2NS(=O)(=O)c2cccc(F)c2)n1`, for which the INHIBITION was 30.3%.

For the molecule `COC(=O)C(C)(C)NC(=O)C1CC(=O)N(C2CC2)C1` (stereo not drawn), the INHIBITION came out at 84.1%.

For `COc1ccc2c(c1)C(C(=O)N(C)CCc1scnc1C)CC(=O)N2` (stereo not drawn), the INHIBITION was determined as 44.3%.

For the molecule `CC(C)c1nnc2n1CCN(C(=O)c1ccnc(-n3ccnc3)c1)C2`, the INHIBITION came to 31.2%.

On to `CN(C(=O)c1ccccn1)c1nc2c(s1)CCc1c-2cnn1C`, for which the INHIBITION is reported as 74.5%.

As for `O=c1oc(-c2cccs2)nn1CC(O)c1ccc(F)cc1` (stereo not drawn), the INHIBITION was -23.5%.

Take `Cc1ccoc1C(=O)NCCOc1ncc(Cl)cc1Cl`: the INHIBITION is 52%.

On to `CS(=O)(=O)NCCC(=O)N1CCN(S(=O)(=O)c2ccc(Br)cc2)CC1`, for which the INHIBITION came out at 11.8%.

With `Cc1nc2n(n1)CC(NCCC(=O)Nc1cc(C)on1)CC2` (stereo not drawn), the INHIBITION was -3.2%.

Take `CC(C)CNC(=O)Nc1ccc(CN2CCOC2=O)cc1`: the INHIBITION is reported as 23.2%.

Consider `COCCN(CCOC)C(=O)c1cnn(C)c1-n1c(C)ccc1C`, for which the INHIBITION worked out at 42.1%.

On to `O=C(c1n[nH]c2c1CCC2)N1CCCC1c1nc(-c2ccccc2)no1` (stereo not drawn), for which the INHIBITION stood at -68.4%.

Consider `CC(C)NC(=O)N1CCC(c2nnc3ccc(C(=O)N(C)C)cn23)C1` (stereo not drawn), for which the INHIBITION is listed as -7.24%.

As to `Cc1noc(C)c1CN1C[C@H](C)[C@]2(CCN(Cc3cccnc3)C2=O)C1`, the INHIBITION was 13.7%.

Regarding `Cc1oc(C)c(C(=O)NCc2cccnc2)c1C`, the INHIBITION was -8.75%.

For `Cc1ccc(-n2cccn2)cc1S(=O)(=O)N1C[C@H]2CC[C@@H](C1)N(C)C2`, the INHIBITION is reported as 48.1%.

For `CC(c1nc(C2CC2)no1)N1CCN(CC(=O)N2CCOCC2)CC1` (stereo not drawn), the INHIBITION was 10.7%.

Take `O=C1COC2(CCN(C(=O)C3CC=CC3)CC2)CN1Cc1cccnc1`: the INHIBITION was -3.24%.

`COc1ccc(CNCCc2cc(F)cc3c2OCOC3)c(OC)c1`: the INHIBITION turned out to be 30%.

Regarding `CCc1ccccc1-c1cc(OC)nc(N)n1`, the INHIBITION was 35%.

On to `Cc1cnn(C2CCCN(C(=O)c3cc(-c4ccccc4C)n[nH]3)C2)c1` (stereo not drawn), for which the INHIBITION came to 32%.

Turning to `Cc1nnc(SCCCNC(=O)c2ccc3c(c2)OCO3)s1`, the INHIBITION stood at 33.4%.

In the case of `CS(=O)(=O)N1CC2(CCN(C3CCCCC3)C2)Cc2ccccc21` (stereo not drawn), the INHIBITION was 40.8%.

As to `Cc1nc(CNC(=O)Nc2cc(F)ccc2OC(F)F)no1`, the INHIBITION amounted to 5.91%.

`N[C@@H](Cc1ccccc1)c1nnc(S(=O)(=O)Cc2ccccc2)o1`: the INHIBITION turned out to be 53.8%.

With `CNc1cncc(C2CCCN2C(=O)c2ccc3nc(C)[nH]c3c2)n1` (stereo not drawn), the INHIBITION came to 2.6%.

Take `CCC(=O)N1CCC(NC(=O)c2cccc(-n3ccnc3)c2)C1` (stereo not drawn): the INHIBITION was 2.43%.

`CCOc1ccccc1N(C)Cc1nccn1C`: the INHIBITION is recorded as 52.6%.

Consider `O=C(O)c1coc(COc2cccc3cnccc23)n1`, for which the INHIBITION was -2.46%.

Take `CN(Cc1ccco1)Cc1ccccc1CNC(=O)c1ccc[nH]1`: the INHIBITION is given as 30.1%.

Take `O=C1CCN(Cc2cnc3c(-c4ccccc4)cnn3c2)CCN1`: the INHIBITION was 29.2%.

`CCc1ncc(C(=O)N2CCN(c3cnn(C)c(=O)c3)CC2)cn1`: the INHIBITION was 45.8%.

On to `CC1=CCN(S(=O)(=O)c2cccc(C(=O)N3CCCN(C)CC3)c2)CC1`, for which the INHIBITION is 14%.

On to `CS(=O)(=O)N1CCCCC12CCN(c1nncs1)CC2`, for which the INHIBITION worked out at 55.5%.

With `Cc1cc(C)nc(Nc2ccc(C3CCCCN3)cn2)n1` (stereo not drawn), the INHIBITION worked out at -0.232%.

As for `CN(C(=O)COc1ccc(-c2noc(C3CCCO3)n2)cc1)C1CC1` (stereo not drawn), the INHIBITION came out at -27.3%.

In the case of `CN(CC(=O)NC(Cc1ccsc1)c1cccnc1)Cc1ccccn1` (stereo not drawn), the INHIBITION was 26.1%.

With `CNC(=O)CS(=O)(=O)Cc1ccc(OC)c(F)c1`, the INHIBITION was 52.2%.

Take `Cc1c(Cl)c(C(=O)NN2CCOCC2)nn1C`: the INHIBITION is reported as 55.7%.

Turning to `COc1c(C2CCCN2Cc2noc(C)n2)c(C)nn1C` (stereo not drawn), the INHIBITION is on record as -40.2%.

`CSc1cccc(CN(C)C(=O)c2ccc(C3CCCNC3)cc2)c1` (stereo not drawn): the INHIBITION was 9.56%.

For `CC(Cn1cccn1)C(=O)N1CCC(Nc2cccnn2)CC1` (stereo not drawn), the INHIBITION came out at 53.7%.

On to `O=C(c1ccc(Cl)o1)N1CCCC(c2cc(C(F)(F)F)[nH]n2)C1` (stereo not drawn), for which the INHIBITION is given as 63.4%.

Take `CN(Cc1cc(Cl)ccc1Cl)Cc1ncnn1C`: the INHIBITION is listed as 15.9%.

For the molecule `Nc1cc2c(nn1)CCN(C(=O)CCCC1CCCCC1)C2`, the INHIBITION was found to be 70.8%.

As to `CCOCC(=O)N1CCC2(CC1)COC(COCc1ccccn1)C2` (stereo not drawn), the INHIBITION is -13%.

For the molecule `COc1ccc(C(=O)N2C[C@@H](O)[C@H](NCc3cnc(C)cn3)C2)cc1`, the INHIBITION amounted to 35.15%.

As to `COc1ccc(CN2C[C@@H](OCc3ccccn3)[C@H]3COC[C@H]32)cc1`, the INHIBITION was found to be 34.7%.

In the case of `Cc1ccc2c(ccn2CC(=O)NC[C@@H]2CCCN3CCCC[C@H]23)c1`, the INHIBITION is on record as 47.4%.

As for `CN(CCN1CCOC1=O)CC(=O)Nc1ccc(Cl)c(Cl)c1`, the INHIBITION is 37.8%.

For `CCN(CC)C(=O)[C@@H]1C[C@@H](NC(=O)c2ccoc2)CN1C`, the INHIBITION is reported as 6.88%.

`Cc1ccnc(N2C[C@H]3CC[C@@H](C2)N(CC2CCC2)C3=O)n1`: the INHIBITION was determined as -4.35%.

For `COCCC(=O)N1CCC(C(=O)c2cc(C)cnc2N)CC1`, the INHIBITION came to -26.2%.

As for `O=C(c1cnccn1)N1CCN2C[C@H](OCc3ccccc3)C[C@H]2C1`, the INHIBITION is 11%.

Source of the values: ChEMBL document CHEMBL4513216, “Probing the Open Global Health Chemical Diversity Library for Multistage-Active Starting Points for Next-Generation Antimalarials” (ACS Infect Dis, 2020).
